Data on 35 molecules can be found in PubChem BioAssay (Tox21).

Several values for one entry are separate records, joined by “and”; a condition that tells them apart may be missing. Equal values may be shown once. Inconclusive results are not listed. Unmarked numbers belong to inactive results. Activity calls are given as the source filed them. The call rests on the fitted dose curve; in most records, active means well fitted curve in the direction sought with a large enough effect in the repeat runs; inconclusive means weak or mixed curves; inactive means no such curve, though single readings can be large; an effect the other way counts as inactive or inconclusive.
On the % scale 0 is the no-effect control and ±100 the full control effect; potency means the concentration at half of the fitted maximal effect.

Tested on in one test: not listed separately
Nature of the test: qHTS assay to identify small molecule agonists of the constitutive androstane receptor (CAR) signaling pathway - cell viability counter screen (AID 1224836). Further: nearly all actives have a fitted effect of over 45% in size. The conditions noted are these: HepG2-CYP2B6-hCAR viability, CellTiter-Fluor, 23 h, PK11195 added to every well; series mostly up to 92.4 µM; viability change, negative = cytotoxic: at the top concentration. Put shortly:
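HepG2 cells stably carrying hCAR and a CYP2B6-2.2kb reporter were plated 4 h, then given compounds at 15 concentrations plus PK11195 (final 0.75 uM). After 23 h at 37 C, viability was read by CellTiter-Fluor fluorescence.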
As to `O=[N+]([O-])c1cccc2cccc([N+](=O)[O-])c12`, the “viability change, negative = cytotoxic” value was -7.36%.

In the case of `CCN1CCC2(CC1)COc1cc3c(cc12)N(C(=O)c1ccc(-c2ccc(-c4nnc(C)o4)cc2C)cc1)CC3`, the Potency is 44.8 µM (active).

In the case of `O=NN(CCO)CCO`, the “viability change, negative = cytotoxic” value is 0.509%.

For the molecule `CC(=O)O.CC(=O)O.CC(=O)O.CC(=O)O.CC(=O)O.CC(=O)O.CC(=O)O.O.O.[Cr].[Cr].[Cr]`, the “viability change, negative = cytotoxic” value was 3.65%.

Regarding `Nc1ccc(Cl)cc1C(=O)c1ccccc1F`, the “viability change, negative = cytotoxic” value is -8.66% [at 42.5 µM].

As to `CC(C)N(C(=O)CCl)c1ccccc1`, the Potency was 68.6 µM (active) and 61.1 µM (active).

For the molecule `Fc1ccc(C(OCCN2CCN(CCCc3ccccc3)CC2)c2ccc(F)cc2)cc1`, the Potency was 21.1 µM (active).

As to `COc1nc(C)nc(NC(=O)NS(=O)(=O)c2ccccc2Cl)n1`, the “viability change, negative = cytotoxic” value was -0.76%.

In the case of `Clc1cc(Cl)c(-c2cc(Cl)c(Cl)cc2Cl)cc1Cl`, the “viability change, negative = cytotoxic” value is 1.55% [at 42.5 µM].

Consider `CNC(=O)Oc1cc(C)cc(C(C)C)c1`, for which the “viability change, negative = cytotoxic” value was -0.361%.

For the molecule `ClCBr`, the “viability change, negative = cytotoxic” value is 1.14%.

For `c1ccc(N=NNc2ccccc2)cc1`, the “viability change, negative = cytotoxic” value was -12.6%.

For the molecule `CCC[CH2][Sn]([CH2]CCC)([CH2]CCC)[O][Sn]([CH2]CCC)([CH2]CCC)[CH2]CCC`, the Potency was 0.752 µM (active).

As to `CN(C)c1ccc(N)cc1`, the Potency is 59.6 µM (active).

With `Nc1c(Cl)c(Cl)c(Cl)c(Cl)c1Cl`, the “viability change, negative = cytotoxic” value is 8.18%.

Turning to `CCC1(CC)C(=O)N=C(O)NC1=O`, the “viability change, negative = cytotoxic” value was 3.15%.

On to `CC(C)Br`, for which the “viability change, negative = cytotoxic” value was 5.27%.

As for `CCn1cc[n+](C)c1` (tested in a mixture with another compound), the “viability change, negative = cytotoxic” value is -0.213%.

With `C=C(C)C(=O)[O][Sn]([CH2]CCC)([CH2]CCC)[CH2]CCC`, the Potency was 0.77 µM (active).

With `N#Cc1sc2c(=O)c3ccccc3c(=O)c=2sc1C#N`, the Potency was 8.63 µM (active).

For `CCCCN(CCCC)C(=S)S`, the “viability change, negative = cytotoxic” value was 3.38%.

As to `CCN(CC)C(=S)S`, the Potency was 54.9 µM (active) and 12.1 µM (active) and 19.3 µM (active).

Consider `O=[N+]([O-])c1ccccc1-c1ccccc1`, for which the “viability change, negative = cytotoxic” value was 2.07%.

For the molecule `COP(=S)(OC)Oc1nc(Cl)c(Cl)cc1Cl`, the “viability change, negative = cytotoxic” value was 3.52%.

For the molecule `S=C=Nc1ccccc1`, the “viability change, negative = cytotoxic” value is 3.48%.

Tested on in another test: not listed separately
Nature of the test: qHTS assay to identify small molecule antagonists of the constitutive androstane receptor (CAR) signaling pathway - cell viability counter screen (AID 1224837). Further: nearly all actives have a fitted effect of over 45% in size. The conditions noted are these: HepG2-CYP2B6-hCAR viability, CellTiter-Fluor, 23 h, co-treated with 50 nM CITCO; series mostly up to 92.4 µM; activity change, negative = cytotoxicity: at the top concentration. Put shortly: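 To flag cytotoxic false antagonists, HepG2 hCAR/CYP2B6-2.2kb cells were treated 23 hr with 15-concentration compound series and 50 nM CITCO at 37 C/5% CO2; CellTiter-Fluor fluorescence was the measured end point.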
(In qHTS, concentration-response curves come from the screen itself.)
As to `O=[N+]([O-])c1cccc2cccc([N+](=O)[O-])c12`, the “activity change, negative = cytotoxicity” value is 2.51%.

On to `CCN1CCC2(CC1)COc1cc3c(cc12)N(C(=O)c1ccc(-c2ccc(-c4nnc(C)o4)cc2C)cc1)CC3`, for which the Potency is 50.2 µM (active).

Regarding `O=NN(CCO)CCO`, the “activity change, negative = cytotoxicity” value was -0.938%.

In the case of `CC(=O)O.CC(=O)O.CC(=O)O.CC(=O)O.CC(=O)O.CC(=O)O.CC(=O)O.O.O.[Cr].[Cr].[Cr]`, the “activity change, negative = cytotoxicity” value was 0.229%.

On to `Nc1ccc(Cl)cc1C(=O)c1ccccc1F`, for which the “activity change, negative = cytotoxicity” value was -4.56% [at 42.5 µM].

Turning to `C#CCO`, the “activity change, negative = cytotoxicity” value was 5.6%.

`CCc1cccc(C)c1N(C(=O)CCl)[C@@H](C)COC`: the “activity change, negative = cytotoxicity” value was -21.8%.

Turning to `CC(C)N(C(=O)CCl)c1ccccc1`, the Potency is 54.5 µM (active) and 48.6 µM (active).

For `Fc1ccc(C(OCCN2CCN(CCCc3ccccc3)CC2)c2ccc(F)cc2)cc1`, the Potency was 21.1 µM (active).

`COC(=O)N(OC)c1ccccc1COc1ccn(-c2ccc(Cl)cc2)n1`: the “activity change, negative = cytotoxicity” value was -22.2%.

With `CCCCn1cc[n+](C)c1.[Cl][Fe-]([Cl])([Cl])[Cl]`, the “activity change, negative = cytotoxicity” value is -0.696%.

Take `COc1nc(C)nc(NC(=O)NS(=O)(=O)c2ccccc2Cl)n1`: the “activity change, negative = cytotoxicity” value is 2.36%.

In the case of `Clc1cc(Cl)c(-c2cc(Cl)c(Cl)cc2Cl)cc1Cl`, the “activity change, negative = cytotoxicity” value was -1.65% [at 42.5 µM].

On to `CNC(=O)Oc1cc(C)cc(C(C)C)c1`, for which the “activity change, negative = cytotoxicity” value is 5.13%.

For `c1ccc(N=NNc2ccccc2)cc1`, the “activity change, negative = cytotoxicity” value was -16.3%.

With `CCC[CH2][Sn]([CH2]CCC)([CH2]CCC)[O][Sn]([CH2]CCC)([CH2]CCC)[CH2]CCC`, the Potency was 0.947 µM (active).

As for `CN(C)c1ccc(N)cc1`, the Potency was 53.2 µM (active).

As to `CCC1(CC)C(=O)N=C(O)NC1=O`, the “activity change, negative = cytotoxicity” value was 1.55%.

On to `CCn1cc[n+](C)c1` (tested in a mixture with another compound), for which the “activity change, negative = cytotoxicity” value was -1.02%.

For `C=C(C)C(=O)[O][Sn]([CH2]CCC)([CH2]CCC)[CH2]CCC`, the Potency was 0.864 µM (active).

Turning to `O=S(=O)(O)F`, the “activity change, negative = cytotoxicity” value is -3.37%.

For `N#Cc1sc2c(=O)c3ccccc3c(=O)c=2sc1C#N`, the Potency was 6.11 µM (active).

Regarding `CCCCN(CCCC)C(=S)S`, the “activity change, negative = cytotoxicity” value is 4.67%.

Turning to `CCN(CC)C(=S)S`, the Potency was 13.6 µM (active) and 17.2 µM (active).

With `O=[N+]([O-])c1ccccc1-c1ccccc1`, the “activity change, negative = cytotoxicity” value is 2.49%.

For `C[N+]1(C)[C@@H]2CC[C@H]1CC(OC(=O)C(CO)c1ccccc1)C2` (stereo partly specified), the “activity change, negative = cytotoxicity” value was 2.94% [at 42.5 µM].

Turning to `CO/N=C(\C(=O)OC)c1ccccc1CO/N=C(\C)c1cccc(C(F)(F)F)c1`, the “activity change, negative = cytotoxicity” value is -22.1%.

With `COP(=S)(OC)Oc1nc(Cl)c(Cl)cc1Cl`, the “activity change, negative = cytotoxicity” value was 8.36%.

In the case of `COP(=S)(OC)Oc1ccc([N+](=O)[O-])c(C)c1`, the “activity change, negative = cytotoxicity” value was 1.41%.

For `S=C=Nc1ccccc1`, the “activity change, negative = cytotoxicity” value was 4.89%.

The target in another test is Nuclear receptor subfamily 1 group I member 3 (Homo sapiens) (UniProt Q14994). Nature of the test: qHTS assay to identify small molecule antagonists of the constitutive androstane receptor (CAR) signaling pathway (AID 1224838). Further: nearly all actives have a fitted effect of over 40% in size. To be noted: HepG2-CYP2B6-hCAR luciferase, CITCO-stimulated, 24 h; series mostly up to 92.4 µM; activity, negative = inhibition: at the top concentration. Put shortly: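 Human hepatoma HepG2 cells expressing hCAR and a CYP2B6 promoter (2.2 kb) luciferase construct; compound titration (15 points) with 50 nM CITCO final, 24 h at 37 C/5% CO2; luminescence via ONE-Glo after 30 min at room temperature.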
Sequence of Nuclear receptor subfamily 1 group I member 3 (Homo sapiens) (Q14994 whole entry, looked up): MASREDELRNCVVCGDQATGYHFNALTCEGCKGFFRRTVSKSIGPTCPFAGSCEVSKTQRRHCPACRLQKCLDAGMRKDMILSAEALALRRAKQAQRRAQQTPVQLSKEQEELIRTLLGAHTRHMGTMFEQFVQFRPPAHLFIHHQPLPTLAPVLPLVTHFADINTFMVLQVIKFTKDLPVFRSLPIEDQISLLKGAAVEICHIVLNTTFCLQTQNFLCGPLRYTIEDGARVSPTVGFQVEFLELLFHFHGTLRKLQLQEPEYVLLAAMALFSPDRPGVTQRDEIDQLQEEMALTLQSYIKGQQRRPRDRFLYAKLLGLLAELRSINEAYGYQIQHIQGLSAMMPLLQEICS
Consider `O=[N+]([O-])c1cccc2cccc([N+](=O)[O-])c12`, for which the “activity, negative = inhibition” value is 77.4%.

For `CCN1CCC2(CC1)COc1cc3c(cc12)N(C(=O)c1ccc(-c2ccc(-c4nnc(C)o4)cc2C)cc1)CC3`, the Potency is 44.8 µM (active).

Consider `Nc1ccc(Cl)cc1C(=O)c1ccccc1F`, for which the “activity, negative = inhibition” value was 95.7% [at 42.5 µM].

Take `COC(=O)c1cc(Oc2ccc(Cl)cc2Cl)ccc1[N+](=O)[O-]`: the “activity, negative = inhibition” value was 120%.

For the molecule `C#CCO`, the “activity, negative = inhibition” value is -0.797%.

`CCc1cccc(C)c1N(C(=O)CCl)[C@@H](C)COC`: the “activity, negative = inhibition” value is 80.5%.

Take `CC(C)N(C(=O)CCl)c1ccccc1`: the Potency is 54.5 µM (active) and 38.6 µM (active).

In the case of `COC(=O)N(OC)c1ccccc1COc1ccn(-c2ccc(Cl)cc2)n1`, the “activity, negative = inhibition” value is 90.4%.

On to `COc1nc(C)nc(NC(=O)NS(=O)(=O)c2ccccc2Cl)n1`, for which the “activity, negative = inhibition” value is -9.27%.

For `Clc1cc(Cl)c(-c2cc(Cl)c(Cl)cc2Cl)cc1Cl`, the “activity, negative = inhibition” value was 19.9% [at 42.5 µM].

Consider `CNC(=O)Oc1cc(C)cc(C(C)C)c1`, for which the “activity, negative = inhibition” value is 8.26%.

As to `ClCBr`, the “activity, negative = inhibition” value was -7.8%.

Consider `c1ccc(N=NNc2ccccc2)cc1`, for which the Potency entry is “inactive”.

Consider `CN(C)c1ccc(N)cc1`, for which the “activity, negative = inhibition” value was -118%.

Take `Nc1c(Cl)c(Cl)c(Cl)c(Cl)c1Cl`: the “activity, negative = inhibition” value is 54.4%.

For the molecule `CCC1(CC)C(=O)N=C(O)NC1=O`, the “activity, negative = inhibition” value is -11.7%.

For the molecule `COP(=O)(OC)Oc1ccc([N+](=O)[O-])cc1`, the “activity, negative = inhibition” value is 19%.

Turning to `CC(C)Br`, the “activity, negative = inhibition” value is 28.1%.

Take `C=C(C)C(=O)[O][Sn]([CH2]CCC)([CH2]CCC)[CH2]CCC`: the Potency was 0.273 µM (active).

`O=S(=O)(O)F`: the “activity, negative = inhibition” value was 28%.

For the molecule `N#Cc1sc2c(=O)c3ccccc3c(=O)c=2sc1C#N`, the Potency is 8.63 µM (active).

In the case of `O=[N+]([O-])c1ccccc1-c1ccccc1`, the “activity, negative = inhibition” value is 19.4%.

Turning to `CO/N=C(\C(=O)OC)c1ccccc1CO/N=C(\C)c1cccc(C(F)(F)F)c1`, the “activity, negative = inhibition” value is 47%.

On to `COP(=S)(OC)Oc1nc(Cl)c(Cl)cc1Cl`, for which the “activity, negative = inhibition” value was 49.1%.

Turning to `COP(=S)(OC)Oc1ccc([N+](=O)[O-])c(C)c1`, the “activity, negative = inhibition” value was 224%.

Turning to `S=C=Nc1ccccc1`, the “activity, negative = inhibition” value was 73.5%.
